This passage reports growth results from PubChem BioAssay (NCI).

This is part of a sample that, as a whole, favours compounds with a hit. Of some 83,000 tested, about 20% had one in any assay.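 Interpretation: 100, growth as untreated; towards 0, rising growth inhibition; 0, no net growth; 0 to -100, cell death. Compounds scoring below 10 were considered active.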 Unmarked numbers belong to inactive results. The source made the active and inactive calls.

Common to all, as to assay: NCI-60 one-dose screen, 48 h (100 = growth as untreated, 0 = no growth, -100 = all killed)
Test [1] deals with SK-MEL-2 melanoma. To be noted: 10 µM.
The subject of test [2] is SN12C renal. To be noted: 10 µM.
The subject of test [3] is UO-31 renal. To be noted: 10 µM.
The test system of test [4] is TK-10 renal. To be noted: 10 µM unless noted.
In test [5] the test system is ACHN renal. To be noted: 10 µM.
Test [6] has as its system A498 renal. To be noted: 10 µM.
Test [7] has as its system MOLT-4 leukemia. To be noted: 10 µM.
For test [8], the system named is CAKI-1 renal. To be noted: 10 µM.
Test [9] concerns CCRF-CEM leukemia. To be noted: 10 µM.
For test [10], the system named is EKVX NSCLC. To be noted: 10 µM.

`CCCC[P+](c1ccccc1)(c1ccccc1)c1ccccc1`: the growth in [1] was 75.7%; in test [2], 60.1%; in test [3], 86.9%; in test [4] it was 74.8%; in [5] it was 84.9%; in [6], 75.5%. Moreover, in test [7], the growth was 59.1%.
For the compound `Sc1ccc(Nc2c3ccccc3nc3ccccc23)cc1`, the growth in test [1] is 40.7%; in [2], 95.6%; in test [3], 82.4%; in test [4] it was 104%; in test [5] it was 97%; in test [8], 92.2%. The growth in [9] was 97.1%; in [7], 94.1%.
Regarding `O=C(N/N=C/c1ccccc1O)Nc1nn[nH]n1`, the growth in test [1] was 110%; in test [2], 100%; in test [3] it was 90.2%; in test [5] it was 92.8%; in test [8], 94.8%; in [6] it was 94.9%. In addition, the figures for the growth in test [9] and in test [7] were 98.8% and 109%, respectively.
In the case of `O=C(O)CNC(=O)c1ccccc1`, the growth in test [10] was 93.4%.
On to `C=CC[N+](C)(C)C`, for which the growth in test [1] was 111%; in test [2] it was 101%; in [3], 97%; in [4] it was 92.7%; in test [5], 100%; in [6] it was 106%. Further, the growth in test [7] was 94%.
On to `CC(C)(N)COS(=O)(=O)O`, for which the growth in test [1] is 117%; in test [2], 93.6%; in test [3], 100%; in test [4] it was 115%; in test [5], 114%; in [8], 103%. Moreover, the growth in test [6] is 113%; in test [7], 96.9%.
As for `COC(=O)/C=C/C(=O)NC(N)=O`, the growth in [1] was 85.2%; in test [2], 101%; in [3], 91.5%; in test [4] it was 102%; in test [5], 99.4%; in test [8], 99.2%. In addition, the growth in test [6] was 98.6%; in test [7] it was 100%.
For the compound `CCC/C=C(\C)C(C)(C#N)C(=O)OCC` (stereo not given), the growth in [1] is 105%; in test [3], 100%; in test [4] it was 108%; in test [5] it was 106%; in test [8], 92.3%; in test [6] it was 98.9%. The growth is 90.4% in [9] and 104% in test [7].
For the compound `O=c1[nH]nc(SC2CCCCC2)c(=O)[nH]1`, the growth in test [10] is 99.5%; in test [2] it was 102%; in test [3] it was 77.9%; in [4], 95.3%; in test [5], 113%; in test [8], 95%. For the same compound, the growth was 93.7% in test [6], 106% in test [9] and 89% in test [7].
Consider `C[C@@H](c1ccccc1)[C@@H](C(=O)O)c1ccccc1`, for which the growth in test [1] was 99.5%; in test [2] it was 98.1%; in [3] it was 91.2%; in [5], 96.4%; in test [8], 99.1%; in [6] it was 96.7%. The growth is 98.9% in test [9] and 102% in test [7].
With `C/C(=N\O)C1(O)CCCCC1`, the growth is 82.9% in test [1]; 101% in [2]; 96.8% in test [3]; 97.7% in test [5]; 99.3% in test [8]; 99.1% in test [6]. Further, the growth in test [9] was 99.4%; in test [7] it was 89.8%.
`O=[N+]([O-])c1ccc(Cl)c(S(=O)(=O)O)c1`: the growth in test [10] was 111%; in [2], 103%; in test [3] it was 89.3%; in test [4], 136%; in test [5] it was 101%; in test [8], 106%. Besides, the growth is 113% in test [6], 81.3% in [9] and 89.7% in test [7].
For `O=C(NCc1ccco1)Nc1c(Cl)cc(Cl)cc1Cl`, the growth was 75.5% in test [1]; 96.9% in test [2]; 84% in test [3]; 105% in test [4]; 97.2% in test [5]; 89.1% in test [8]. Besides, the growth in test [6] was 99.5%; in [7], 108%.
Turning to `CCOC(=O)C1=C(Nc2ccc(Br)cc2)C(=O)N(CC)C1`, the growth in [1] was 124%; in [2] it was 86%; in [3], 84.1%; in test [4] it was 101%; in test [5], 92.4%; in test [8], 88.2%. For the same compound, the values for the growth in [6] and in test [7] were 90.9% and 103%, respectively.
Regarding `Nc1ccccc1SC(CC(=O)c1ccccc1)c1c(Cl)cccc1Cl` (stereo not given), the growth in test [1] is 91.6%; in test [2], 62.9%; in test [3] it was 58.1%; in test [5], 69.4%; in [8], 76.9%; in test [6] it was 79.1%. The growth in [7] was 17.2%.
As to `COc1cc2c(cc1OC)[C@H](C(=O)O)[C@@H](c1ccc(OC(C)C)c(OC)c1)N(C)C2=O`, the growth in test [10] was 92.7%; in [2] it was 90.4%; in test [3] it was 97.6%; in [4], 96.2%; in [5], 96.2%; in test [8], 80%. The growth in [6] was 137%; in test [9], 96.6%; in test [7], 94.3%.
Take `CC1NC(=O)NC1CCCCCC(=O)O` (stereo not given): the growth is 103% in test [1]; 105% in [2]; 100% in test [4]; 101% in test [5]; 87.8% in [6]; 2.23% (active) in test [9]. Besides, the growth in test [7] is 118%.
Take `CN(C)/N=C/c1ccccc1O`: the growth in test [1] was 90.3%; in test [2] it was 97.7%; in [3] it was 92.3%; in test [5], 97.6%; in test [8], 96.1%; in test [6], 94.5%. For the same compound, the figures for the growth in test [9] and in test [7] were 100% and 95.9%, respectively.
For the compound `O=c1cc(-c2ccccc2)[nH]c2c1CCCC2`, the growth in test [10] was 43.3%; in test [2], 44.6%; in test [3] it was 50.8%; in test [4], 34.5%; in test [5], 40.5%; in test [8] it was 24.5%. Also, the figures for the growth in test [6], in test [9] and in test [7] were 19.2%, 32.6% and 41.1%, respectively.
